This is a sample that favours compounds with a hit; in the whole collection about 4.8% have one here.
ssDAF-12 act: activates DAF-12 receptor from parasite S. stercoralis. activation, % at 6.8 µM. HEK293 ssDAF-12/GRIP1 lit1-tk-luc reporter, luminescence; % of 3 µM dafachronic acid response. 370,000 tested, 1% active. AID 652126;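 active = activation above the mean over all tested compounds plus 3 SD, cut at about 0.9% in these data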;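 note: 0% = DMSO-only wells and 100% = 3 µM delta7-dafachronic acid wells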
SMARCA2 act: SMARCA2 function activation, primary screen. MG213 cells, MMTV-luciferase reporter, dexamethasone, overnight. activation, % at 9.1 µM. 370,000 tested, 1% active. AID 652017; in the data active = activation above about 7.8%;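 note: 0% = vehicle wells and 100% = reference activator wells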
hcDAF-12 act: H. contortus DAF-12 activation, primary screen. activation, % at 6.8 µM. 370,000 tested, 1.4% active. HEK293 hcDAF-12 lit1-tk-luc reporter, luminescence; 0% DMSO, 100% Δ7-dafachronic acid;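 active = activation above the mean of all tested compounds plus 3 SD, cut at about 5.5% in these data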;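 note: 100% = response to 3 µM Δ7-dafachronic acid high control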
DAX1 inh-1: inhibitors of human orphan nuclear receptor DAX1 (NR0B1). HEK293 Gal4-DAX1 luciferase reporter, luminescence. inhibition, % at 6.75 µM. 340,000 tested, 0.99% active. AID 504766;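 active = inhibition above the mean over all tested compounds plus 3 SD, cut at about 4.2% in these data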;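 note: 0% = DAX1-transfected cells with DMSO and 100% = empty-vector control cells with DMSO; inhibition shows as a rise in luminescence from relieved DAX1 repression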
DAX1 inh-2: inhibitors of DAX1 repression of SF-1 activated StAR promoter. 370,000 tested, 1.1% active. inhibition, % at 6.8 µM. HEK293T StAR-luciferase reporter, SF-1/DAX-1 repression relief. AID 652010;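 active = inhibition above the mean over all tested compounds plus 3 SD, cut at about 3.6% in these data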;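 note: 0% = DAX-1 cells with DMSO and 100% = cells lacking DAX-1 with DMSO; higher inhibition means more luminescence from relief of DAX-1 repression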
hgDAF12 agonist: hgDAF-12 agonism, primary luciferase screen. HEK293 GAL4-hgDAF12 UAS-luciferase reporter, agonist luminescence; normalized to butyrate control. activation, % at 6.8 µM. 370,000 tested, 1.8% active. AID 687014;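 active = activation above a cutoff set at the mean of all screened compounds plus 3 SD, cut at about 10% in these data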;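 note: 0% = DMSO wells and 100% = sodium butyrate wells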
hgDAF12 conf: confirmation of H. glycines DAF-12 agonists; HEK293 GAL4-hgDAF12 luciferase reporter, agonist mode; percent of butyrate response; AID 743050; 3,300 tested, 80% active; activation, % at 6.8 µM; shares compounds with hgDAF12 agonist;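 active = mean activation over triplicate wells above the hit cutoff derived from the earlier primary screen, cut at about 11% in these data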;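 note: 0% = DMSO low control and 100% = 2 mM sodium butyrate high control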
LXR ag 2: activates human LXR-beta, counter-screen for DAF-12 agonists; shares compounds with hgDAF12 agonist; activation, % at 6.8 µM; 3,300 tested, under 10 active; HEK293 Gal4-LXR luciferase reporter, 24 h;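 active = mean activation of the triplicate above a set limit carried over from the primary screen, none filed active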
Target sequence (P55055 whole entry, looked up, the tested form may be a part): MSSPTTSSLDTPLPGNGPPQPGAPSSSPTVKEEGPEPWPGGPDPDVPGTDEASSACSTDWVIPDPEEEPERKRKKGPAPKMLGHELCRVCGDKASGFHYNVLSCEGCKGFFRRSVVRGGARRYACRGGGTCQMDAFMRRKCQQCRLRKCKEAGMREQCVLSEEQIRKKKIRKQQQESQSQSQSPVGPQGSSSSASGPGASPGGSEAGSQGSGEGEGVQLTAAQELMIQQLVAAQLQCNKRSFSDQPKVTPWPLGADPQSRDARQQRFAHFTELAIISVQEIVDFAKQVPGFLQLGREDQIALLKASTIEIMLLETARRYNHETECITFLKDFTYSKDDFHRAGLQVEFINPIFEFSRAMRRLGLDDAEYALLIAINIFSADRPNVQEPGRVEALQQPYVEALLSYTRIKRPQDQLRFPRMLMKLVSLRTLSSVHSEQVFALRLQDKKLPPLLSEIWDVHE
Active calls of the source: *; nt = no result shown.

SMILES | ssDAF-12 act | SMARCA2 act | hcDAF-12 act | DAX1 inh-1 | DAX1 inh-2 | hgDAF12 agonist | hgDAF12 conf | LXR ag 2
c1ccc(Cc2nnc(-c3ccccc3)o2)cc1 | 0 | 3 | 2 | 4 | 0 | 14* | 10 | 0
CCc1ccc(NC(=O)c2ccccc2SC)cc1 | 1 | 0 | 1 | 2 | 3 | 16* | 4 | 0
O=C(/C=C/Nc1ccc(Oc2ccccc2)cc1)c1ccco1 | 1 | 3 | 4 | 1 | 3.8* | 13* | 23* | 1
CCOC(=O)N1CCC(NC(=O)c2ccc3c(c2)N=C(CC)c2cc(C)ccc2S3)CC1 | -2 | -6 | -3 | -2 | -2 | -2 | nt | nt
Cc1ccc(C(=O)NCCc2ccc(F)cc2)s1 | 0 | 1 | 3 | 1 | 3 | 17* | 17* | 1
COc1cccc(NC(=O)Nc2nc3ncccn3c2-c2ccc(C)cc2)c1 | 0 | 4 | 0 | nt | 0 | 14* | 6 | 0
Cc1ccc(Nc2ncnc3ccccc23)cc1 | -1 | 3 | 0 | 0 | 1 | 14* | 10 | 0
COc1ccccc1CNc1ccc2c(c1)OC[C@H](CC(C)C)NS2(=O)=O | -1 | -4 | 1 | nt | 0 | 2 | nt | nt
O=C(Nc1cccnc1)c1ccc(Oc2ccccc2)cc1 | 0 | 0 | 2 | 2 | 1 | 14* | 15* | 1
CCCCCCCCN1C(=O)N(Cc2ccc(OC)cc2)S(=O)(=O)c2ccc(F)cc21 | -1 | -4 | 0 | nt | 1 | 2 | nt | nt
CC(C)Oc1cccc(C(=O)NC(=S)Nc2cccnc2)c1 | 0 | 5 | 2 | 1 | 1 | 7 | nt | nt
CC(=O)CC[C@H]1CC[C@]2(CCCN(C(=O)c3ccccc3)C2)O1 | -1 | 1 | 0 | nt | 0 | 1 | nt | nt
Cc1noc(NS(=O)(=O)c2ccc(N/C=C/C(=O)c3ccc(F)cc3)cc2)c1C | -1 | 2 | 1 | 1 | 1 | 0 | nt | nt
C[C@@H]1CN(C(=O)OC(C)(C)C)CCN1c1ccc(N2CCN(Cc3ccccc3)[C@@H](C)C2)c(C#N)c1 | -2 | -7 | -3 | nt | -4 | 1 | nt | nt
Cc1nc(Nc2ncc(C(=O)Nc3c(C)cccc3Cl)s2)cc(N2CCN(CCO)CC2)n1 | -2 | 8 | -7 | nt | 4.4* | 15* | 5 | 0
CNC(=S)N/N=C/c1ccc(C(C)C)cc1 | 0 | 3 | 2 | 2 | 1 | 9 | nt | nt
Fc1ccc(-c2nc3ccccc3[nH]2)cc1 | -1 | 3 | 3 | 1 | 3 | 18* | 12* | 1
COc1ccc(C(=O)c2coc3ccc(O)cc23)cc1 | 1 | 2 | 5 | 2 | 3 | 16* | 20* | 1
O=C(Nc1ccc(/C=C/c2nc3ccccc3o2)cc1)c1c(F)cccc1F | 0 | 4 | 3 | 0 | 0 | 16* | 19* | 1
CCCN1C(=O)c2cc(C(=O)O)ccc2C1O (configuration not stated) | -1 | 6 | 2 | 0 | 0 | -3 | nt | nt
Cc1cc(C)nc(-n2nc(C)c(Sc3ccc(F)cc3)c2N)n1 | 0 | 7 | 3 | 0 | 3 | 13* | 15* | 1
CCOC(=O)Cc1nc(N2CCN(Cc3cccc4c3OCO4)CC2)c2c(C)c(C(=O)OCC)sc2n1 | -2 | 1 | -2 | nt | -3 | 3 | nt | nt
Cc1ccccc1C(=O)Nc1ccc(Br)cn1 | -1 | 4 | 3 | 1 | 3 | 14* | 16* | 1
COCCCNC(=O)C[C@H]1C[C@@]2(C(=O)OC)C(=C[C@H](C3CCCC3)O[C@@H]2C)N(CCC2=CCCCC2)C1=O | -2 | -2 | -2 | nt | -1 | -1 | nt | nt

Compound activity as filed in PubChem.
